# Records with an inconclusive call do not appear. Unmarked numbers belong to inactive results. Activity calls are given as the source filed them. Calls follow the shape of the dose curve; as a rule, active = well fitted cell-killing curve with a large enough effect in the repeat runs; inconclusive = weak or mixed curves; inactive = no such curve, though single readings can be large or run the other way.
# Experiment: qHTS assay to identify small molecule antagonists of the androgen receptor (AR) signaling pathway - cell viability counter screen (AID 743033; also: nearly all actives have a fitted effect of over 45% in size)
# Details: AR-bla HEK293 viability, CellTiter-Glo luminescence, 16 h; series mostly up to 58.5 µM; activity change, negative = cytotoxicity: at the top concentration
# From the text: National Center for Advancing Translational Sciences [NCATS]
# NIH Chemical Genomics Center [NCGC]
# U.S. Environmental Protection Agency [EPA]
# National Institutes of Environmental Health Sciences [NIEHS]
# National Toxicology Program [NTP]
# U.S. Food and Drug Administration [FDA]
# Androgen receptor (AR), a nuclear hormone receptor, plays a critical role in AR-dependent prostate cancer and other androgen related diseases. Endocrine disrupting chemicals (EDCs) and their interactions with steroid hormone receptors like AR may cause disruption of normal endocrine function as well as interfere with metabolic homeostasis, reproduction, developmental and behavioral functions. To identify the compounds that inhibit AR signaling, GeneBLAzer AR-UAS-bla-GripTite cell line (Invitrogen, Carlsbad, CA, USA) containing a beta-lactamase reporter gene under control of an Upstream Activator Sequence (UAS) stably integrated into HEK293 cells was used to screen the Tox21 10K compound library. The cytotoxicity of the Tox21 compound library against the AR-bla cell line was tested in parallel by measuring the cell viability using CellTiter-Glo assay in the same wells.
# Tox21 Assay Protocol Summary:
# AR-bla cells were dispensed at 2,000 cells/5 uL of assay medium per well into black wall/clear-bottom 1536-well plates using a Multidrop Combi (ThermoFisher Scientific, Waltham, MA) dispenser. After the assay plates were incubated at a 37C and 5% CO2 for 4 hr, 23 nL of compounds dissolved in DMSO, positive controls or DMSO only was transferred to the assay plate by a Pintool station (Kalypsys, San Diego, CA), followed by addition of 1 uL of agonist (R1881) in culture medium using a Bioraptr Flying Reagent Dispenser (FRD) workstation (Beckman Coulter, Indianapolis, IN, USA). The plates were incubated at a 37C and 5% CO2 for 16 h. After 1 uL of LiveBLAzerTM B/G FRET substrate was added using a Bioraptr FRD, the plates were incubated at room temperature for 2 h and fluorescence intensity was measured by an Envision plate reader (PerkinElmer, Shelton, CT). For cell viability readout that measures cytotoxicity, 4 ul/well of CellTiter-Glo reagent was added into the assay plates using a Bioraptr FRD. After 30 min incubation at room temperature, the luminescence intensity in the plates was measured using a ViewLux (PerkinElmer) plate reader.
# % is scaled to controls: 0 for no effect and ±100 for the full control effect; potency is read from the fitted curve at half-maximal effect.
Compound,Potency,"activity change, negative = cytotoxicity"
CNS(=O)(=O)c1cc(C(=O)N2CCC(CCN3C4CCC3CC(n3c(C)nc5ccccc53)C4)(c3cccc(F)c3)CC2)c(Cl)cc1F (stereo not given),15.5 µM (active),
CCN(CC)CCOC(=O)C(c1ccccc1)c1ccccc1,,-7.96%
CC1=C2[C@@H]([C@H](C)CC[C@H]2/C=C(\C)C(=O)O)[C@H](O)C1,,-8.5%
COc1cc(C(C)=O)ccc1OCCCN1CCC(c2noc3cc(F)ccc23)CC1,,-14%
Nc1ccc(F)cc1,,-5.73% [at 78.9 µM]
CN1C(CSCC(F)(F)F)Nc2cc(Cl)c(S(N)(=O)=O)cc2S1(=O)=O (stereo not given),,-5.94%
C[C@@H]1[C@H](O)[C@@H](C)/C=C/C=C\C=C\C=C\C=C\C=C\C=C\[C@H](O[C@@H]2O[C@H](C)[C@@H](O)[C@H](N)[C@@H]2O)C[C@@H]2O[C@](O)(C[C@@H](O)C[C@@H](O)[C@H](O)CC[C@@H](O)C[C@@H](O)CC(=O)O[C@H]1C)C[C@H](O)[C@H]2C(=O)O (stereo in doubt),inactive,
CCC(CO)(CO)[N+](=O)[O-],,4.21%
O=CNNC=O,,0.663% [at 78.9 µM]
CCNc1nc(N)nc(Cl)n1,,1.44%
CCCCCCC(CO)CCCC (stereo not given),,7.08%
CC[C@@H](CO)NCCN[C@@H](CC)CO,,-21.3% [at 27 µM]
CC(C)OC(=O)c1ccccc1C(=O)OC(C)C,,1.94%
CC1CCC(C(C)CS)CC1S (stereo not given),,3.86%
O=C(O)/C=C/c1ccc(O)c(O)c1,,-4.32% [at 78.9 µM]
CCCCCCCCCCCCCCN(C)C,,1.1% [at 27 µM]
Cc1cn([C@H]2C[C@H](F)[C@@H](CO)O2)c(=O)[nH]c1=O,,-1.58%
O=C(c1ccccc1)C1CCC1,,0.718%
CSSc1ccoc1C,,0.292%
COC(=O)CC(C(C)=O)C(=O)OC (stereo not given),,-3.16%

Compound,Potency,"activity change, negative = cytotoxicity"
CC(=O)C(=O)CC(C)C,,3.15%
CCC(C)(C)C(=O)O,,-0.1%
CC1CCc2nccnc21 (stereo not given),,0.605%
O=C(O)CCC(=O)OC[C@@H](NC(=O)C(Cl)Cl)[C@H](O)c1ccc([N+](=O)[O-])cc1,,2.15%
Cc1ccccc1S(N)(=O)=O,,5.46%
CC(C)(O)CCc1ccccc1,,11.1%
Cc1ccc2nc(N)[nH]c(=O)c2c1Sc1ccncc1,,-13.2%
O=C(O)CNC(=O)c1ccccc1I,,1.18%
Cc1cccc2sc(N)nc12,,7.89% [at 78.9 µM]
CCCCCCC(O)CCCCCCCCCCC(=O)OC (stereo not given),,0.159%
CC(=O)Oc1cccc(O)c1,,10.2%
CCCCCc1ccco1,,-13%
c1ccc2sc(SSc3nc4ccccc4s3)nc2c1,,-0.212%
COc1cc(NS(=O)(=O)c2ccc(N)cc2)nc(C)n1,,6.5%
CC/C=C\C/C=C\C/C=C\CCCCCCCC(=O)OCC,,-16.1% [at 78.9 µM]
CCOC(=O)c1c(N)sc2c1CCN(Cc1ccccc1)C2,,-2.92%
NC(=O)c1ccccc1[N+](=O)[O-],,-0.919% [at 78.9 µM]
CC(CN(CCN(CC(C)OCCO)CC(C)OCCO)CC(C)OCCO)OCCO (stereo not given),,0.12% [at 78.9 µM]
C1CCCCC1,,0.788% [at 78.9 µM]
O=C(O)c1cccc(Oc2ccccc2)c1,,0.863%
